Measured values from PubChem BioAssay AID488899 (Broad Institute, 2010).
Out of some 330,000 compounds screened, about 2,800 (0.85%) were called active. The sample as a whole holds a higher share of actives than the screen did. A number with no mark means an inactive call.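 The calls were made as follows: active = mean inhibition across replicates of 60% or more, whatever share of single replicates reaches that level; inconclusive = some that reach 60%, reason not given; inactive = mean inhibition across replicates below 60%.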

assay: inhibitors of MITF-dependent TRPM1 promoter reporter, primary screen, cell-based, SK-MEL-5, single point, luciferase (AID 488899); conditions: SK-MEL-5 TRPM1 promoter luciferase, 24 h; at 12.5 µM; active compounds read high

Compound | inhibition
O=c1[nH]c(NCCO)nnc1Cc1ccc(Cl)cc1 | 5.61%
CC(=O)N1CCc2ccc(N)cc21 | 6.31%
COc1ccc(-c2cc(=O)oc3cc(OC(C)C(=O)Nc4ccc(CN5CCOCC5)cc4)ccc23)cc1 (stereo unspecified) | -4.64%
CN(O)C(=S)c1ccccc1 | 82% (active)
C/C(=N\NC(=O)Cc1ccc(Cl)cc1)c1ccccn1 | 80% (active)
O=C(Nc1ccccc1Cl)/C(Cl)=C(\Cl)S(=O)c1ccccc1 (stereo unspecified) | 97% (active)
O=S(=O)(NCCNS(=O)(=O)c1ccccc1)c1ccccc1 | 11.2%
CN(C)CCN=c1cc(-c2ccccc2)oc2ccc(Cl)cc12 | -36.2%
CCC1SC(CC)C(=O)N(CC(=O)NC2CCCCC2)C1=O (stereo unspecified) | 13.1%
CCOC(=O)CCC(NC(=O)c1ccc(CNc2nc3cc(C(F)(F)F)ccc3nc2C(=O)OCC)cc1)C(=O)OCC (stereo unspecified) | 3.92%
Cn1c(=O)c2c(n(Cc3ccccc3)c1=O)NC(=O)C2CC(=O)N1CCc2ccccc2C1 (stereo unspecified) | -5.67%
CCc1ccc(CNC(=O)C2CCN(c3nnc(C)c4c(C)n(-c5ccc(C)cc5)nc34)CC2)cc1 | 96.1% (active)
O=C(Nc1ccc2ccccc2c1[N+](=O)[O-])c1ccccc1 | -36.6%
CC(Oc1ccc(Br)cc1)C(=O)NC1CCCCCC1 (stereo unspecified) | -16.6%
CSCCC(NS(=O)(=O)c1ccc2c(c1)oc(=O)n2C)C(=O)NC1CCCc2ccccc21 (stereo unspecified) | 4.17%
CC(C)(C)OC(=O)C[C@@H]1C/C=C\C[C@@H](CC(=O)N[C@H](CO)Cc2ccccc2)C(=O)NC[C@@H](c2ccccc2)OC1=O | 1.12%
O=C(O[C@@H]1[C@H](Cc2ccccc2)NS(=O)(=O)[C@H]2C[C@@H]3C=C[C@]12O3)c1ccccc1Br | -5.01%
O=C1CC(N2CCN(C(c3ccccc3)c3ccccc3)CC2)C(=O)N1 (stereo unspecified) | -6.57%
CC[C@]12c3[nH]c4ccc(Cl)cc4c3CCN1C(=O)[C@@H](CC(=O)NCCCOC)C[C@@H]2C(=O)N1CCN(C(=O)c2ccco2)CC1 | -7.5%
COc1ccc(/C=N/Nc2ccccc2C(=O)O)cc1 | -4.16%
O=C(Nc1ccncc1)c1ccc(Cl)c([N+](=O)[O-])c1 | -0.779%

Compound | inhibition
C#CCOCCOCCOCCNc1nc(N2CCN(C(=O)CCCCCCCCCCNC(=O)Cn3cc(CCCCCN)nn3)CC2)nc(N2CCN(C(=O)CCCCCCCCCCNC(=O)[C@H](CO)n3cc(CCCSC)nn3)CC2)n1 | 23.1%
CC1C(C)N(C(=O)CCl)c2ccccc2N1C(=O)CCl (stereo unspecified) | 91.3% (active)
COc1ccc(C(=O)NCC(=O)N/N=C/c2ccc([N+](=O)[O-])o2)cc1OC | 10.3%
CC(OC(=O)CNC(=O)c1ccc(Cl)c([N+](=O)[O-])c1)C(=O)NCc1ccco1 (stereo unspecified) | -4.83%
Cc1ccc(/C=C2/SC(=S)N(CCC(=O)NCCCN3CCOCC3)C2=O)cc1 | -20.1%
O=C(CSc1n[nH]c(-c2cccs2)n1)N1CCCCC1 | -12.1%
CC(C)OC(=O)c1ccc(NCc2cc(O)ccc2O)cc1Cl | 5.02%
CN1CCN(CCCNC(=O)c2ccc(/C=C3\Oc4ccccc4N(Cc4ccc(Cl)cc4)C3=O)cc2)CC1 | 96.1% (active)
CN(C(=O)CSc1nncc2ccccc12)C1CCCCC1 | -4.81%
CCOc1ccc(CNC(=O)C2CCCN(c3nnc(C)c4c(C)n(-c5ccccc5)nc34)C2)cc1 (stereo unspecified) | 48.5%
Cc1ccccc1-n1nc(C)c2c1N=C1C(Cl)=CC(Cl)=CN1C2c1ccc(C(=O)O)cc1 (stereo unspecified) | 5.65%
Cc1cc(C(=O)CCl)c(C)n1CC1COc2ccccc2O1 (stereo unspecified) | 51.2%
Cc1cc(C)n(CC(O)COc2ccc(C(C)(C)C)cc2)n1 (stereo unspecified) | -18.8%
CN(C)CC(O)COc1ccc(C(C)(C)c2ccc(OCC(O)CN(C)C)cc2)cc1 (stereo unspecified) | 65.7% (active)
Cc1cc([N+](=O)[O-])c(=O)[nH]c1C | -0.774%
CCC1([N+](=O)[O-])COC(c2ccc(C(C)C)cc2)OC1 (stereo unspecified) | -55.6%
Cc1cc(=O)oc2cc(OCC(=O)N3CCN(c4ccc(F)cc4)CC3)c(Cl)cc12 | -0.292%
C[C@H]1CN([C@@H](C)CO)C(=O)Cc2cc(NC(=O)Cc3ccccc3)ccc2O[C@H]1CN(C)S(=O)(=O)c1cccs1 | 14.1%
Cc1cccc(C=CC(=O)c2ccc(Cl)cc2)c1 | -37.5%
CN(CC(=O)NCCc1ccc(F)cc1)CC(=O)Nc1ccc(F)c(F)c1F | 19.3%
O=[N+]([O-])c1ccc(N=NNc2ccc([N+](=O)[O-])cc2)cc1 | -19.3%

Compound | inhibition
C/C(=N\NC(=O)c1ccccc1F)c1ccccn1 | 62.2% (active)
CCOC(=O)/C(=C\c1ccc([N+](=O)[O-])cc1)C(=O)c1cc(C(C)=O)c(Nc2ccccc2)s1 | 100% (active)
O=C(NC1=CC(=O)c2ccccc2C1=O)c1ccccc1 | 94.4% (active)
COC(=O)c1ccc(CN2CCC(CO)(Cc3ccc(OC)cc3)CC2)cc1 | -13%
COc1cc(OC)cc(-c2c(-c3cccs3)c3cc(-c4ccc(OC)cc4F)ccc3n2C)c1 | 13.6%
Cc1ccc(N2C(=O)CC(Nc3cccc4ccccc34)C2=O)cc1 (stereo unspecified) | 8.42%
CCCCNC(=O)C(C)N(CCN(C)C)C(=O)CCCCCN1C(=O)NC(c2ccc(Cl)cc2)C(C(=O)OCc2ccccc2)=C1C (stereo unspecified) | 94.5% (active)
CN(C)CCn1c2c(c(SCC(=O)Nc3ccccc3C(F)(F)F)nc1=O)CCCC2 | 1.54%
CCN(CC(=O)Nc1c(F)cccc1F)C(=O)Cc1cccs1 | -11.1%
CCc1nn(-c2cc(Oc3cccc4ccccc34)nc(-c3ccccc3)n2)c(N)c1C#N | 86.1% (active)
O=C(NNC(=O)C1CCCC1)c1ccc(F)cc1 | 3.41%
COc1cc(C)cc(CN2CCC(Cc3ccccc3)CC2)c1O | 2.68%
COc1ccccc1-c1nnc2n1N=C(c1ccc(OC(F)F)c(OCC3CC3)c1)CS2 | -4.86%
CCn1c(/C=C/c2ccc([N+](=O)[O-])o2)nc2ccccc2c1=O | 75.9% (active)
O=C1NCC(c2ccccc2)(c2ccccc2)C(=O)N1 | -7.87%
Cc1cc(F)ccc1NC(=S)NCCc1ccccc1 | 7.66%
O=C(O)CCCn1c(=O)c2cccn2c2ccc(F)cc21 | 7.45%
Cc1ccc(CS(=O)(=O)c2ncc(Cl)c(C(=O)Nc3nnc(C)s3)n2)cc1 | 85.4% (active)
O=C1[C@@H](c2ccccc2)[C@@H](c2ccccc2)N1c1cccnc1 | -10.4%
